What all share (design): scale not given: direction of the effect not stated beside the values
For assay [1], the target named is Protein translocase subunit SecA (Escherichia coli (strain K12)) (UniProt P10408). The experiment in a line: Assay to Identify E. coli SecA ATPase Inhibitors. It is filed as functional. Conditions: 30 µM.
For assay [2], the target named is T1, Ubiquitin-activating enzyme e1, putative (Leishmania donovani (strain BPK282A1)) (UniProt E9BSI1).
T1 sequence (whole entry): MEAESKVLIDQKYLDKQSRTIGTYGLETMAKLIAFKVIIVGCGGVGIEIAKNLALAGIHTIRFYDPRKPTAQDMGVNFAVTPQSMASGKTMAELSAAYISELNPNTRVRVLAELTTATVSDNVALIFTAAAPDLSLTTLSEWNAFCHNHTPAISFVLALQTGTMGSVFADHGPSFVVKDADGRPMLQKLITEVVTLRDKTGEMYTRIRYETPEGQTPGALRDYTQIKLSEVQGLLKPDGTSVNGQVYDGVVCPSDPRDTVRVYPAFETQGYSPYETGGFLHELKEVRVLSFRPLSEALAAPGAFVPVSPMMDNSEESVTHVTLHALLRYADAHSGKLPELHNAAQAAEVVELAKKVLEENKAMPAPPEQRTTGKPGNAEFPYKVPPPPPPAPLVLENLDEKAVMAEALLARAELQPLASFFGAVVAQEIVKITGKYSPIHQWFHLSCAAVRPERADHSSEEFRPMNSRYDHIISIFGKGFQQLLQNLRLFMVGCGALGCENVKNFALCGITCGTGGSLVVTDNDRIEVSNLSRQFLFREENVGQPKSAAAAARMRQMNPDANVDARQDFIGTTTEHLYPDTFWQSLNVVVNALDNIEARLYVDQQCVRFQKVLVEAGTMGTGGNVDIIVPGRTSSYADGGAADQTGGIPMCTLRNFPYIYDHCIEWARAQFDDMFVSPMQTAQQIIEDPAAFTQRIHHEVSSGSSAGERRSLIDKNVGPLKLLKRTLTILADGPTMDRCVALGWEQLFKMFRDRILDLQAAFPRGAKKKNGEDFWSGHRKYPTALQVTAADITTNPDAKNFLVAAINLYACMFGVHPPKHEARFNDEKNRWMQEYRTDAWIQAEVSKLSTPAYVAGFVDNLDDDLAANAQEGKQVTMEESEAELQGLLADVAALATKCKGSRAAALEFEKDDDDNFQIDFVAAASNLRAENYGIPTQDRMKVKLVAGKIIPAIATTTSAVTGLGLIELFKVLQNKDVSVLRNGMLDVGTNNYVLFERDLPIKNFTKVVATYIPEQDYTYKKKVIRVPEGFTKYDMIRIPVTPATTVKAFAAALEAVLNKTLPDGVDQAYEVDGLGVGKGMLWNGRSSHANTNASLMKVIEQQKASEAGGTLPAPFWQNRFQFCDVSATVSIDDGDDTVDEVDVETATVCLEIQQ
The experiment in a line: Leishmania donovani Ubiquitin Activating Enzyme (LdE1). It is filed as functional. Conditions: 30 µM.

In assay [3] the target is AMP-activated protein kinase, AMPK (Homo sapiens) (UniProt P54646+O43741+P54619+Q9UGJ0+Q9Y478+Q13131+Q9UGI9). The experiment in a line: AMP-dependent Kinase enzyme assay. An in vitro enzyme assay that detects ADP turnover that is directly proportional to AMPK activity. This uses naive AMPK that is activated during the assay with MK-8722. The class given is functional. Conditions: 30 µM.

Assay [4] addresses Sialic acid-binding Ig-like lectin 9 (Homo sapiens) (UniProt Q9Y336). Nature of the assay: Hs-Siglec9 ALPHAscreen SOP 20170721. Conditions: 10 µM. (In general: In Alpha technology, singlet oxygen from a donor bead excites a nearby acceptor bead.)
Assay [5] has as its system Trypanosoma cruzi. The experiment in a line: Trypanosoma cruzi phosphomannomutase and mannose-1-phosphate guanylyltransferase assay. It is filed as functional. The settings on record: 10 µM.
In assay [6] the target is T2, Arginase-2, mitochondrial (Homo sapiens) (UniProt P78540).
T2 sequence (whole entry): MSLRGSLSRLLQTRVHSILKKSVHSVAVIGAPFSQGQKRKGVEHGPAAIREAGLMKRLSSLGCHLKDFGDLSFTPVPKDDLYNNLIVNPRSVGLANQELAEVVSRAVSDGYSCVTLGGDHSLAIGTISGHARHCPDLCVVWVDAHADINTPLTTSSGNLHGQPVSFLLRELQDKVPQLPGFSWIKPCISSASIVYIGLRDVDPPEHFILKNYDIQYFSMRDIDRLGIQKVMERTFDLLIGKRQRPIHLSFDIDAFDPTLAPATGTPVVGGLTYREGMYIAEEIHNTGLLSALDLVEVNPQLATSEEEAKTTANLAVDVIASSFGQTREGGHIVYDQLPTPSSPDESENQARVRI
Nature of the assay: in vitro enzyme assay to detect the production of urea directly proportional to the activity of Arginase II. Note: in the data most compounds retested in dose-response had high values. It is filed as functional. The settings on record: 33.3 µM.

In assay [7] the target is T3, Proteasome subunit beta (Trypanosoma cruzi) (UniProt O96673).
T3 sequence (whole entry): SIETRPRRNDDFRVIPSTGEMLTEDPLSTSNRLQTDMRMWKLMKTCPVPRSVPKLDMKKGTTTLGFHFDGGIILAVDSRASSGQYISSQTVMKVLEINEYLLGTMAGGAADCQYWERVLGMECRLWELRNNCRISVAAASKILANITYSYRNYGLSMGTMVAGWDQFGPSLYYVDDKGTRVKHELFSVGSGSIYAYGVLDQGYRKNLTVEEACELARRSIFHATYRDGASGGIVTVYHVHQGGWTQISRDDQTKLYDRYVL
The experiment in a line: Trypanosoma cruzi proteasome chymotrypsin-like activity (TcProtChymo) assay. Note: in the data most compounds retested in dose-response had high values. It is filed as functional. The settings on record: 9.37 µM.

Assay [8] is filed under the species Homo sapiens. Nature of the assay: To identify inhibition of the IFN signalling (Jak-Stat) pathway via expression of an eGFP reporter gene under the control of an IFN-stimulated response element (ISRE) containing MxA promoter. Conditions: 30 µM. It is filed as functional. (In general: In a reporter assay the amount or activity of a reporter protein is the signal.)

For assay [9], the target named is T4, Tyrosyl-tRNA synthetase, putative (Trypanosoma cruzi (strain CL Brener)) (UniProt Q4DSP6).
T4 sequence (whole entry): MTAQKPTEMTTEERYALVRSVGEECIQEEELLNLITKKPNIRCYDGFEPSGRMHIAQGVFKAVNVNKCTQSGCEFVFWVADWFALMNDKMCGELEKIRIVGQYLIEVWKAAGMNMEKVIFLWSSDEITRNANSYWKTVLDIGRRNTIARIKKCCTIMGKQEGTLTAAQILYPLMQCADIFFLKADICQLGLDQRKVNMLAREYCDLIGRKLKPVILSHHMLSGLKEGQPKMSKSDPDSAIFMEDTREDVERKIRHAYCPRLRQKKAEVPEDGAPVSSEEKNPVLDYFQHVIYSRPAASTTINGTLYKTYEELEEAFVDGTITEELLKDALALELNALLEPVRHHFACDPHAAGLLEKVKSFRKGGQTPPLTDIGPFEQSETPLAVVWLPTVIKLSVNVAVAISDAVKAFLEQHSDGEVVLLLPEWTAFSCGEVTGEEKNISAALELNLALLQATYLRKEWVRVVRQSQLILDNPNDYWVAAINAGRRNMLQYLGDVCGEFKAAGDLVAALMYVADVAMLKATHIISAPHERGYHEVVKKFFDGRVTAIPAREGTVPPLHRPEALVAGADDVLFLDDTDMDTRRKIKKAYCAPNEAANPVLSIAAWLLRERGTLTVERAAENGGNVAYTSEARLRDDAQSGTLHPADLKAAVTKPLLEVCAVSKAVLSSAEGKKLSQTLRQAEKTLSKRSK
Nature of the assay: Trypanosoma cruzi tyrosyl tRNA synthetase (TcYRS) _High Tyrosine SOP. Note: in the data most compounds retested in dose-response had high values. The class given is functional. The settings on record: 30 µM.

For assay [10], the target named is T4, Tyrosyl-tRNA synthetase, putative (Trypanosoma cruzi (strain CL Brener)). Nature of the assay: Trypanosoma cruzi tyrosyl tRNA synthetase (TcYRS) SOP. The class given is functional. Conditions: 30 µM.
Assay [11] deals with Chromo domain-containing protein 1 (Saccharomyces cerevisiae (strain ATCC 204508 / S288c) (Baker's yeast)) (UniProt P32657). Nature of the assay: ScCHD-1 Enzyme Inhibition Assay. Note: in the data most compounds retested in dose-response had high values. It is filed as functional. The settings on record: 30 µM.
Chain of Chromo domain-containing protein 1 (Saccharomyces cerevisiae (strain ATCC 204508 / S288c) (Baker's yeast)) (P32657 whole entry, the tested form may be a part): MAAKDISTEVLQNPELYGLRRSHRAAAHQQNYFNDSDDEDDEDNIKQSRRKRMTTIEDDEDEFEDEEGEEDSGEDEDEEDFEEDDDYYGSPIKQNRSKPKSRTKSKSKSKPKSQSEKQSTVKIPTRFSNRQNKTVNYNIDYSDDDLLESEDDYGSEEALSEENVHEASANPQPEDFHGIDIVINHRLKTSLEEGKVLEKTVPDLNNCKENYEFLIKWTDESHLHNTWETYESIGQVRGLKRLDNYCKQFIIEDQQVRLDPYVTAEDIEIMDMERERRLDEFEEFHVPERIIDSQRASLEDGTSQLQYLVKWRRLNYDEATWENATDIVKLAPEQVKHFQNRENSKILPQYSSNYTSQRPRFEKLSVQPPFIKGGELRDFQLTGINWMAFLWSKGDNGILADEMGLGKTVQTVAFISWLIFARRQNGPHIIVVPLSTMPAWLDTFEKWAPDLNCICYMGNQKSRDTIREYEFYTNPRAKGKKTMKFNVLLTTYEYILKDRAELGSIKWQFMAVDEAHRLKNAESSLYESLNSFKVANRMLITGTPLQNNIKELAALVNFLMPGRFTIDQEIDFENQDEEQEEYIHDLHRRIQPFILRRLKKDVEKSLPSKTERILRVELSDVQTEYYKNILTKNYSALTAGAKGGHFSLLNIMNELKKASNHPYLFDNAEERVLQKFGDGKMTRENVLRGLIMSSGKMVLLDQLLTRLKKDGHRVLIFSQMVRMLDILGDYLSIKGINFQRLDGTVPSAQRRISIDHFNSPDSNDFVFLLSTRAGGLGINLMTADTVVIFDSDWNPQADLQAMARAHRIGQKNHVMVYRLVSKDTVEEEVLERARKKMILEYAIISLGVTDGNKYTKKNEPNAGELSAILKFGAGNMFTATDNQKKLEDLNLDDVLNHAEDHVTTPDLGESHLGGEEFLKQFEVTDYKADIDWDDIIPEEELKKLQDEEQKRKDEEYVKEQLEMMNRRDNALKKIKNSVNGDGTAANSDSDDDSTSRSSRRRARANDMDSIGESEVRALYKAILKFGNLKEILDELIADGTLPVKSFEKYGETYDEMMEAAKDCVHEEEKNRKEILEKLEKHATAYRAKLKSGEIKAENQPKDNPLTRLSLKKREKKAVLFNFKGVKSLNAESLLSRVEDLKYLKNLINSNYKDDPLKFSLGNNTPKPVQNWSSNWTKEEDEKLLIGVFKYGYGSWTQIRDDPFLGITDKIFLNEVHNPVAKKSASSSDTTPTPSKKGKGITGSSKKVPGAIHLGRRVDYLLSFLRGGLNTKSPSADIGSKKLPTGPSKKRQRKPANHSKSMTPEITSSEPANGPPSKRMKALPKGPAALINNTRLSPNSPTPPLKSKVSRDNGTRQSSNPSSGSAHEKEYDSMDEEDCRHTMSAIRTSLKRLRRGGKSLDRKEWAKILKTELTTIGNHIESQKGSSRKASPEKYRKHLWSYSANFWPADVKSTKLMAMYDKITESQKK

In ChEMBL document CHEMBL3988442, “University of Dundee, Small-Polar-MMV Screening Library” (2021) one finds Percent Effect data, which are given here for eleven compounds.

For some of these results: Potency and affinity values are given separately.

Chain of Protein translocase subunit SecA (Escherichia coli (strain K12)) (P10408 whole entry): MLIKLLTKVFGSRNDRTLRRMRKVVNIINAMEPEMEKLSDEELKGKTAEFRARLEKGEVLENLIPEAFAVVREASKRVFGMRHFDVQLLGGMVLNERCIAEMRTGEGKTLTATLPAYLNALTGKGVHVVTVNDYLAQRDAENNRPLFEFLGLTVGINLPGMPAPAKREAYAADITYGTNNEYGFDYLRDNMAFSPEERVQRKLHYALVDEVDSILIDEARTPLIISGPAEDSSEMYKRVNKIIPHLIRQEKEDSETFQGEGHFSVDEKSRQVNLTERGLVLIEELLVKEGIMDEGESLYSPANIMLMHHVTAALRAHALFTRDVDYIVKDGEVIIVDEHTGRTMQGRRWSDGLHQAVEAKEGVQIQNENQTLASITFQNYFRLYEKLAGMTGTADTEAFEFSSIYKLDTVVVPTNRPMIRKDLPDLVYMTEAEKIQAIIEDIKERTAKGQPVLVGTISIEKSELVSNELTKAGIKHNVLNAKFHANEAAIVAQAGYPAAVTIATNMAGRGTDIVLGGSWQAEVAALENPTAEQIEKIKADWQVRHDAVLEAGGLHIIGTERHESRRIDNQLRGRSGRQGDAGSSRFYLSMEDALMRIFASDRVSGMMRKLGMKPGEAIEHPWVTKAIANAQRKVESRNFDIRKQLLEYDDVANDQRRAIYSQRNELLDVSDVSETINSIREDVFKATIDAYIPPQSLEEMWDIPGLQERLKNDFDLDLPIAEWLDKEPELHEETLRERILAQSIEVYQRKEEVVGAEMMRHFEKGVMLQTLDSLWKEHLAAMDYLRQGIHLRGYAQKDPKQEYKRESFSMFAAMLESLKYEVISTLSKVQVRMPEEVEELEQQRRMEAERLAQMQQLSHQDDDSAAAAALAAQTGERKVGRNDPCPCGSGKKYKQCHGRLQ
Chain of Sialic acid-binding Ig-like lectin 9 (Homo sapiens) (Q9Y336 whole entry): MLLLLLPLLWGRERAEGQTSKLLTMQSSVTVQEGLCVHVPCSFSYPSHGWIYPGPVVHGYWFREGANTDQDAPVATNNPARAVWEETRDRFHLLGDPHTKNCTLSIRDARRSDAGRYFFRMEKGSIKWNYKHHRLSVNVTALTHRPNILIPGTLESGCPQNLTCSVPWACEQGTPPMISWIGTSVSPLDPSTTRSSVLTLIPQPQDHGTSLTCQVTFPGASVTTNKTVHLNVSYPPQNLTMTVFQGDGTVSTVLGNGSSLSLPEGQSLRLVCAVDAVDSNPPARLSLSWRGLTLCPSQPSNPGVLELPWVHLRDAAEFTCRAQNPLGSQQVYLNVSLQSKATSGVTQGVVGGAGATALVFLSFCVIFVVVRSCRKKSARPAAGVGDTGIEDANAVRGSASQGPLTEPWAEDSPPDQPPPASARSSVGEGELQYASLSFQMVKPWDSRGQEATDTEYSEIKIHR

In the case of `Cc1ccc(CNC(=O)CN2CCN(CC(O)C3CC3)CC2)cc1` (stereo unspecified), the Percent Effect in [1] is -0.763%; in assay [2], 18.2%; in assay [3], -0.209%; in assay [4], -0.425%; in assay [5] it was 1.87%; in assay [6], 1.94%. Further, the Percent Effect in assay [7] came out at 11.3%; in assay [8] it was 15.5%; in assay [9], 9.52%; in [10], 16.7%; in assay [11], 89.9%.
In the case of `O=C(c1cccc2cccnc12)N1CCCN(c2cccnn2)CC1`, the Percent Effect in assay [1] is -6.9%; in [2], 10.4%; in [3], -4.23%; in assay [4] it was 1.47%; in [5], 6.37%; in [6], 1.9%. The Percent Effect in [7] is 10.8%; in assay [8], 0.652%; in assay [9], 2.86%; in assay [10], 11.8%; in assay [11] it was -27.3%.
As to `CCN(CC)CC1CN(CCc2ccccc2)Cc2nccn2C1` (stereo unspecified), the Percent Effect was -3.63% in assay [1]; -2.74% in [2]; 1.1% in [3]; 4.51% in [4]; 3.77% in [5]; -1.6% in assay [6]. Moreover, the Percent Effect is 1.28% in [7]; 2.5% in assay [8]; 7.29% in assay [9]; 8.64% in [10]; -0.569% in [11].
As for `Cc1nc(C)n(CC2CCCN(Cc3nc(C)c(C)o3)C2)n1` (stereo unspecified), the Percent Effect was -2.17% in assay [1]; 21.6% in assay [2]; -13.9% in assay [3]; -7.46% in assay [4]; 2.92% in assay [5]; -12.8% in assay [6]. In addition, the Percent Effect in assay [7] was 17.7%; in assay [8] it was 7.96%; in [9], 1.48%; in assay [10], 23.5%; in [11], -11%.
Take `CCCS(=O)(=O)N1CCC(NC(=O)c2ccc(Cl)s2)CC1`: the Percent Effect is -0.0871% in assay [1]; 2.67% in assay [2]; -1.87% in [3]; 5.67% in assay [4]; 5.16% in [5]; 9.9% in [6]. Also, the Percent Effect in assay [7] is 3.14%; in assay [8], -1.58%; in [9], 8.2%; in assay [10] it was 16.1%; in assay [11], -3.77%.
On to `CCc1noc(C)c1C(=O)N1CCCC1Cn1nc(C)cc1C` (stereo unspecified), for which the Percent Effect in assay [1] was -3.14%; in [2] it was 5.26%; in assay [3], -1.52%; in [4], -4.06%; in [5], 2.71%; in assay [6] it was 1.8%. Moreover, the Percent Effect in assay [7] is -3.47%; in [8], -20.2%; in assay [9] it was 4.43%; in [10], 13.6%; in assay [11], -6.42%.
As for `COCCC(=O)N1CCN(C)c2ncccc2C1`, the Percent Effect in assay [1] is -4.6%; in [2], 2.6%; in assay [3], 1%; in assay [4] it was 7.83%; in assay [5] it was -2.06%; in assay [6], -1.38%. The Percent Effect was 3.83% in assay [7]; 2.13% in assay [8]; 5.38% in assay [9]; 6.17% in [10]; 2.1% in [11].
`CC(C)N1CCC(NCc2cccnc2N(C)Cc2ccccc2)CC1`: the Percent Effect in assay [1] was -6.5%; in assay [2], 5.33%; in assay [3] it was -5.44%; in assay [4] it was 0.0952%; in [5] it was 0.0974%; in [6] it was 1.04%. The Percent Effect in assay [7] is 4.01%; in assay [8], -2.28%; in assay [9] it was 1.64%; in assay [10], 6.17%; in assay [11] it was -5.77%.
Take `CC(CNC(=O)N1CCN(c2cnccn2)CC1)Cc1cccs1` (stereo unspecified): the Percent Effect is -2.51% in assay [1]; 2.7% in [2]; 6.5% in assay [3]; 15.7% in assay [4]; -1.95% in [5]; -1.67% in assay [6]. Further, the Percent Effect in assay [7] was 10.6%; in assay [8], -1.65%; in assay [9], 0.99%; in assay [10], -6.1%; in [11], 0.413%.
`Cc1cc(C)cc(N(C)S(=O)(=O)c2cc(C(=O)O)cs2)c1`: the Percent Effect in assay [1] was -3.42%; in assay [2], 5.41%; in assay [3], -10.8%; in assay [4], 15.8%; in assay [5] it was 5.57%; in [6], -5.21%. The Percent Effect in assay [7] is 0%; in assay [8] it was 12.5%; in [9], -1.48%; in assay [10] it was 3.7%; in [11], -4.94%.
Turning to `O=C1CCC2(CCN(Cc3cc(F)ccc3Cl)CC2)CN1C1CCCC1`, the Percent Effect in assay [1] was 0.0694%; in [2], 13.3%; in assay [3], -4.38%; in [4] it was 3.44%; in assay [5] it was 3.99%; in assay [6] it was 0%. Further, the Percent Effect was 18.1% in [7]; 18.2% in assay [8]; 7.1% in [9]; 13.6% in assay [10]; -2.27% in assay [11].
